Source: PubChem (several laboratories)
PHOSPHO1 block: PubChem AID 1565 | inhibition, % at 13.3 µM | recombinant PHOSPHO1, absorbance phosphatase assay | 1.1% of 290,000 active; in the data active means inhibition above about 60%
CHT allo act: CHT positive allosteric modulators, primary screen, cell-based, membrane potential dye, choline EC20. High affinity choline transporter 1 (Homo sapiens), Q9GZV3. CHT-expressing cells; stronger effect = higher value; LV-AA mutant CHT in HEK293 cells. B-score at 10 µM. 0.49% of 310,000 active. AID 488977, 2010;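 active means initial fluorescence not abnormally high and integrated response B-score, plate-corrected, over 3 SD above library mean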
TMEM16A inh: TMEM16A chloride channel inhibitors, primary screen, cell-based, HTS; normalized B-score (activity score, 25-100; higher = stronger inhibition) at 10 µM; HEK293 TMEM16A/YFP iodide influx fluorescence, ionomycin; 1.2% of 310,000 active;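 active means ratio plate-corrected score three or more library SD toward inhibition, starting fluorescence score within five deviations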;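 further: score derived from kinetic fluorescence span divided by baseline fluorescence per well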
HDAC3 inh: HDAC3 deacetylase inhibitors, primary screen, biochemical, fluorescence, cell-free homogeneous; inhibition, % at 8.3 µM; 0.15% of 320,000 active; recombinant HDAC3, fluorogenic peptide/trypsin coupled; Histone deacetylase 3 (Homo sapiens), O15379; in the data active means inhibition above about 26%, passing the limit was not always enough
Target sequence (O15379 whole entry, looked up): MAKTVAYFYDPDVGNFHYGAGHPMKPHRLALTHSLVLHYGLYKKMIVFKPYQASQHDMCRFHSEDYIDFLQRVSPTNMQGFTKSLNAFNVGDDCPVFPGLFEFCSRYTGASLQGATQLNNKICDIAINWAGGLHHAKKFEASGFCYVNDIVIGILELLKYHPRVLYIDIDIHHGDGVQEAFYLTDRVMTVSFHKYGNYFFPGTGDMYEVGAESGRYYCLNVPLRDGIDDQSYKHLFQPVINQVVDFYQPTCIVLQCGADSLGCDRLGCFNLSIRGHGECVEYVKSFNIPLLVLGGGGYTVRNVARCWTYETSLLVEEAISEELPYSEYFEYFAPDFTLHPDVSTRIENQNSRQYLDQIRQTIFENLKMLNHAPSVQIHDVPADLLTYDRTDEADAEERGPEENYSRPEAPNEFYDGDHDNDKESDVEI
TMEM16A act: TMEM16A chloride channel activators or potentiators, primary screen, cell-based, HTS; Anoctamin-1 (Mus musculus), Q8BHY3; HEK293 TMEM16A/YFP-H148Q/I152L, iodide quench fluorescence; stronger effect = lower value; B-score at 10 µM; 0.3% of 340,000 active; AID 623877, 2012;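 active means fluorescence-ratio B-score plate-corrected deviation score at least 3 library SD below zero, with starting fluorescence score within 5 deviations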;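 further: channel opened by trigger with iodide after compound preincubation; score built on the fluorescence ratio of max minus min over baseline; more negative score means more quench and so TMEM16A activation or potentiation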
CHT block: inhibitors of human choline transporter CHT; High affinity choline transporter 1 (Homo sapiens), Q9GZV3; CHT-expressing cells, membrane potential dye, choline response; stronger effect = lower value; B-score at 10 µM; 0.86% of 310,000 active; AID 488975, 2010;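 active means B-score over 3 SD under the library average, and starting fluorescence ratio not unusually high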;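 further: choline stimulus applied at its EC90 after an EC20 pre-addition; B-score computed on integrated fluorescence ratio after choline addition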
TMEM16A reconf: TMEM16A chloride channel inhibitors, confirmation, cell-based, re-confirmation. shares compounds with TMEM16A inh. 39% of 2,300 active. HEK293 TMEM16A/YFP-H148Q, iodide quench fluorescence; ionomycin added to raise cell calcium. inhibition, % at 10 µM;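 active means mean duplicate percent inhibition, scaled so buffer wells are 0 and the reference blocker 100, over three buffer SD above buffer mean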
HEK293 Ca mobil: calcium mobilization in TMEM16A/YFP HEK293 cells, confirmation, counter-screen for TMEM16A inhibitor project. shares compounds with TMEM16A inh. Fluo4 calcium mobilization. calcium response (% of ionomycin), % at 10 µM. 2% of 2,300 active;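 active means duplicate-averaged calcium signal over 20% of the ionomycin maximum, relative to buffer baseline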;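 further: each well's signal is peak minus trough fluorescence divided by its pre-addition baseline; 0% = buffer wells and 100% = ionomycin wells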
YFP-HEK293 quench: iodide YFP quench changes in parental YFP-HEK293, counter-screen for TMEM16A inhibitor project, cell-based; shares compounds with TMEM16A inh; ionomycin; YFP ratio F(max-min)/F0 at 10 µM; 2,300 tested, under 10 active;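 active means yellow fluorescent protein signal ratio exceeding the buffer control mean by over 5 SD of those controls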;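 further: ratio is mean of duplicate wells from kinetic YFP trace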
ClC-1 inh: ClC-1 chloride channel inhibition, selectivity assay for TMEM16A inhibitor project, cell-based, voltage-dependent ClC-1; 2,300 tested, under 10 active; ratio percent, % at 10 µM; shares compounds with TMEM16A inh; CHO ClC-1-YFP, iodide influx fluorescence quench; iodide control reads 0, buffer control 100;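 active means duplicate-mean ratio percent above the mean of iodide-only control wells, which defines zero, plus 5 of their SD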;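 further: higher percent means stronger block of ClC-1 iodide influx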
* hit, by the source's call; i = inactive; / = no result given. A selection: hits, their analogues and other compounds. The true share with any hit is near 3.2%.

SMILES	PHOSPHO1 block	CHT allo act	TMEM16A inh	HDAC3 inh	TMEM16A act	CHT block	TMEM16A reconf	HEK293 Ca mobil	YFP-HEK293 quench	ClC-1 inh
Cc1nc(N)sc1-c1csc(Nc2ccc(Cl)cn2)n1	-1	i	25*	1	i	i	26%*	i	-0.95	-2
O=C(NCCc1c[nH]c2ccccc12)c1cncc(Br)c1	-5	i	i	-4	i	i	/	/	/	/
CN1C[C@@H]2[C@@H]3C(=O)N(Cc4ccccc4)C(=O)[C@@H]3[C@](Cc3ccccc3)(C1=O)N2C(=O)c1ccc(C(C)(C)C)cc1	/	/	/	/	i	/	/	/	/	/
C/C(N)=C(/C#N)C(=O)COC(=O)C1CCC(C(C)(C)C)CC1 (centres undefined)	14	i	25*	15	i	i	28%*	i	-1	-41
C=C(C)c1ccc(C(C)(C)NC(=O)N2CCN(C)CC2)cc1	-12	i	i	-3	i	i	/	/	/	/
CN(Cc1cn(C)nc1-c1ccc(Oc2ccccc2)cc1)Cc1cnc2ccccn12	48	i	25*	3	i	i	24%*	22%*	-1.2	-13
Cc1ccc(C(c2nnnn2C(C)(C)C)N2CCN(C3CCCC3)CC2)cc1 (centres undefined)	-37	i	i	2	i	i	/	/	/	/
CCOC(=O)C(=O)N(CC)C1CCS(=O)(=O)C1 (centres undefined)	20	i	100*	4	i	i	i	i	-1	-17
Cc1ccc2nc3c(cc(C(=O)NCCc4ccccc4)c(=N)n3CCN3CCOCC3)c(=O)n2c1	26	i	i	-68	i	i	/	/	/	/
Cc1cc(C)cc(NC(=O)CN2CCC(NC(=O)c3ccccc3F)CC2)c1	14	i	i	-5	i	i	/	/	/	/
COc1ccccc1CN(C)C(=O)c1ccc(COc2ccccc2)cc1	-13	i	100*	5	i	i	i	i	-0.92	-2
Cc1ccc(N2C(=O)CSCC2=O)cc1	-22	i	i	3	i	i	/	/	/	/
COc1ccc(NS(=O)(=O)c2ccc3oc(SC(C)C(N)=O)nc3c2)cc1 (centres undefined)	25	i	25*	-2	i	i	i	i	-0.91	-14
Cc1cc(NNC(=O)c2cccc(C(F)(F)F)c2)nc2c1c(C)nn2C	29	i	25*	4	i	i	i	i	-1.1	-19
O=C(NCC(c1ccco1)N1CCc2ccccc21)c1ccc([N+](=O)[O-])cc1 (centres undefined)	/	i	i	3	i	i	/	/	/	/
Cc1onc(-c2c(F)cccc2Cl)c1C(=O)Nc1nc2c(s1)CCCC2	-3	i	100*	-3	i	i	i	i	-1	-9
COc1ccc(N(CC(=O)NC2CCCC2)C(=O)Cn2nnc(-c3ccc(C)cc3)n2)cc1	12	i	25*	16	i	i	i	i	-0.93	-4
